A number with no mark means an inactive call. A call without a number means that no potency is given here. For part of these data: Potency and affinity values are given separately. Active and inactive are the calls of the source. Unless noted, how the calls were made is not given here.
How the values were obtained:
[1] = antimalarial activity against Dd2 strain (AID 2302;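 active means growth inhibition above 50% at the single 2 µM test dose, taken to imply half-maximal potency below 2 µM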); settings: P. falciparum Dd2 in RBCs, LDH growth readout, 72 h; at 2 µM; stronger effect = higher value
[2] = human hepatoma cell viability loss – ATP luminescence, cytotoxicity control for P. falciparum antimalarial project, primary screen (AID 2303;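 active means inhibition above 50%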); settings: HepG2 viability, 24-48 h, at 10 µM, stronger effect = higher value
[3] = biological target: L-lactate dehydrogenase (Plasmodium falciparum (isolate CDC / Honduras)) (UniProt Q27743); assay: PfLDH activity inhibition – cell lysate, 3D7 strain, counter-screen for P. falciparum growth inhibition project (AID 2304); settings: P. falciparum 3D7 crude extract, LDH APAD/NBT absorbance; at 2 µM; stronger effect = higher value
L-lactate dehydrogenase (Plasmodium falciparum (isolate CDC / Honduras)), sequence (Q27743 whole entry, looked up): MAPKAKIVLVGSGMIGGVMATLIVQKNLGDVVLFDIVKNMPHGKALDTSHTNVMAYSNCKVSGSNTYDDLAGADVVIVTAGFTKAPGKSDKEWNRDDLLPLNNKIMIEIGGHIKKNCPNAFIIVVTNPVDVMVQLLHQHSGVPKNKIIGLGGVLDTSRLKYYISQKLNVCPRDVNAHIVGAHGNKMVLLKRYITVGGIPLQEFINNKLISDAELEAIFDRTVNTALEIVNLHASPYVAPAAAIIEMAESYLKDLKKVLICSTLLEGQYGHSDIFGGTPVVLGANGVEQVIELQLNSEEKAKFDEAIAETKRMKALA

[4] = inhibition of 3D7 malaria parasite growth – strain 3D7 (AID 2306); settings: P. falciparum 3D7 erythrocytic growth, LDH absorbance, 72 h; at 2 µM; stronger effect = higher value
[5] = biological target: Calcium-dependent protein kinase 1 (Plasmodium falciparum (isolate 3D7)) (UniProt P62344); assay: PfCDPK1 kinase inhibitors, biochemical, TCAMS library (AID 1159585; cut-off not given, nearly all actives have IC50 up to about 0.98 µM;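 further: inhibitors leave more ATP so luminescence rises with inhibition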); settings: recombinant PfCDPK1, Kinase-Glo ATP depletion luminescence
Calcium-dependent protein kinase 1 (Plasmodium falciparum (isolate 3D7)), sequence (P62344 whole entry, looked up): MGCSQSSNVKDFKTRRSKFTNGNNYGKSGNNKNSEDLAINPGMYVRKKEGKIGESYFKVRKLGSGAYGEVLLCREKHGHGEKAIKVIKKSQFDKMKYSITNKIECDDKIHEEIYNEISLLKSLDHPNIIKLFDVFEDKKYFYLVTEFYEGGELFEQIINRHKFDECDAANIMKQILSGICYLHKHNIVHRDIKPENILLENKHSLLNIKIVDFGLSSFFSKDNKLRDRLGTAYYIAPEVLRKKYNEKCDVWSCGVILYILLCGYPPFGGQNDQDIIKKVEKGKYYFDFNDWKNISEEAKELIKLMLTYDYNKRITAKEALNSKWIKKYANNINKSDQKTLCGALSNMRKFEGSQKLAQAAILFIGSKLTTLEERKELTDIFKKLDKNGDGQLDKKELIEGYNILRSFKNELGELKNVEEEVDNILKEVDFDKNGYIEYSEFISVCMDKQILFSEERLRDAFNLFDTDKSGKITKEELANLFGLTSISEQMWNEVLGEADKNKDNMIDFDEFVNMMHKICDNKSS

[6] = biological target: Plasmodium falciparum protein kinase 6 (PK6, PF3D7_1337100) (UniProt Q8IDW1); assay: PfPK6 kinase inhibitors, biochemical, TCAMS library (AID 1159586); settings: recombinant PfPK6, Kinase-Glo ATP depletion luminescence
Plasmodium falciparum protein kinase 6 (PK6, PF3D7_1337100), sequence (Q8IDW1 1-305): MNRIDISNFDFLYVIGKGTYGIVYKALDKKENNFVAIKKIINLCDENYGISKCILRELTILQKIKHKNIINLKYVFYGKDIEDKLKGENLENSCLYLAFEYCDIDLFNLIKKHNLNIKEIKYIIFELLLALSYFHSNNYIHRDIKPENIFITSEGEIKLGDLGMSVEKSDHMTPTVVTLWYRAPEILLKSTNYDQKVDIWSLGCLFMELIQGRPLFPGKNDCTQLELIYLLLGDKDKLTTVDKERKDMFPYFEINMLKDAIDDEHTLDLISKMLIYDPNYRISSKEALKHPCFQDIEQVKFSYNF

[7] = biological target: Protein kinase 7 (PK7), Plasmodium falciparum 3D7 (PF3D7_0213400) (UniProt Q7YTF7); assay: inhibition of Plasmodium PK7 catalytic activity – biochemical, TCAMS antimalarial set, Kinase-Glo luminescence (AID 1159587); settings: recombinant PfPK7, Kinase-Glo ATP depletion luminescence
Protein kinase 7 (PK7), Plasmodium falciparum 3D7 (PF3D7_0213400), sequence (Q7YTF7 1-343): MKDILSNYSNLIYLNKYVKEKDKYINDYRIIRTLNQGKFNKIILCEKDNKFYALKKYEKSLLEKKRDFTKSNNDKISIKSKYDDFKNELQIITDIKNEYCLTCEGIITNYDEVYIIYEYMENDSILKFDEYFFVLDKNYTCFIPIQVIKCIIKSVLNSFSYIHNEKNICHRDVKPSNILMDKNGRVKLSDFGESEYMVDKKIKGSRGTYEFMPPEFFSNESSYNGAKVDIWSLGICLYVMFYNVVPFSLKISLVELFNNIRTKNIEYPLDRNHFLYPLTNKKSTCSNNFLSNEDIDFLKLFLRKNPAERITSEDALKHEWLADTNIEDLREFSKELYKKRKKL

[8] = biological target: Calcium-dependent protein kinase 4 (Plasmodium falciparum (isolate 3D7)) (UniProt Q8IBS5); assay: PfCDPK4 kinase inhibitors, biochemical, TCAMS library (AID 1159588; cut-off not given, nearly all actives have IC50 up to about 0.91 µM); settings: recombinant PfCDPK4, Kinase-Glo ATP depletion luminescence
Calcium-dependent protein kinase 4 (Plasmodium falciparum (isolate 3D7)), sequence (Q8IBS5 whole entry, looked up): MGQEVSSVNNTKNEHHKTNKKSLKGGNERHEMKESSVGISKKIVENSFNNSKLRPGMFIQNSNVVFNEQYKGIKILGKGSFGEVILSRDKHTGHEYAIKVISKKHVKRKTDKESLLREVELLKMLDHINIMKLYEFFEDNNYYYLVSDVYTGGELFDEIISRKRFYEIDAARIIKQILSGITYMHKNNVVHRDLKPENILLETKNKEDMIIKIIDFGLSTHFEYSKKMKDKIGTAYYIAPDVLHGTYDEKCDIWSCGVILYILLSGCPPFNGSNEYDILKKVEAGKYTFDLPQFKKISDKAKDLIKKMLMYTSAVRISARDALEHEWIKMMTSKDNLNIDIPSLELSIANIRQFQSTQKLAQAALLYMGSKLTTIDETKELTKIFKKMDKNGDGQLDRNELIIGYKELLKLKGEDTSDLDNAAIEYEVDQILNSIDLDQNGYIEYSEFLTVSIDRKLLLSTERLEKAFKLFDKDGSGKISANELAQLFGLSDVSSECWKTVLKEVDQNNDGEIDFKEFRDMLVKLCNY

| Compound | growth inhibition [1] | inhibition [2] | inhibition [3] [%] | growth inhibition [4] | outcome [5] | outcome [6] | outcome [7] | outcome [8] |
| --- | --- | --- | --- | --- | --- | --- | --- | --- |
| O=C(Nc1cccc(-c2cccc(-c3nc4ccc(F)cc4[nH]3)c2)c1)c1ccoc1 | 35% | 36% | 5 | 98% (active) | inactive | inactive | inactive | inactive |
| N#Cc1ccc2c(c1)CCN(CCC1CCC(NC(=O)/C=C/c3cc(Br)cs3)CC1)CC2 (stereo unspecified) | 1% | 3% | 5 | 93% (active) | inactive | inactive | inactive | inactive |
| Cn1nc(C(F)(F)F)c(-c2ccc(Br)cc2)c1NC(=O)Nc1ccc(F)cc1F | 99% (active) | 16% | 0 | 99% (active) | inactive | inactive | inactive | inactive |
| NC(N)=NC(=O)Nc1cc(Cl)c(F)c(Cl)c1 | 64% (active) | 22% | -4 | 100% (active) | inactive | inactive | inactive | inactive |
| COc1ccc(-c2nccc(NC(N)=NCc3ccccc3)n2)cc1 | 21% | 27% | 1 | 83% (active) | inactive | inactive | inactive | inactive |
| CC(=O)NC(c1cccs1)c1cc(Cl)c2cccnc2c1O (stereo unspecified) | 93% (active) | 65% (active) | -2 | 94% (active) | inactive | inactive | inactive | inactive |
| Cc1ccc2c(NN=Cc3cccc(Cl)c3)cc(C)nc2c1 | 52% (active) | 50% (active) | -2 | 96% (active) | inactive | inactive | inactive | inactive |
| NC(=O)c1ccccc1OCC(=O)Nc1cccc(-c2ccc(-c3nc4ccccc4[nH]3)cc2)c1 | 46% | 66% (active) | 4 | 95% (active) | inactive | inactive | inactive | inactive |
| N#Cc1ccccc1C(=O)N(Cc1cncn1Cc1cccc(F)c1)CC1CC1 | 92% (active) | 0% | -1 | 101% (active) | inactive | inactive | inactive | inactive |
| COc1cc(CNCCCNc2cc(=O)c3ccccc3[nH]2)c2c(c1)C(C)CN2C(=O)OC(C)(C)C (stereo unspecified) | 87% (active) | -5% | 2 | 96% (active) | inactive | inactive | inactive | inactive |
| Cc1nc2ccc(-c3nc4ccc(N)cc4[nH]3)cc2[nH]1 | 80% (active) | 6% | -5 | 94% (active) | inactive | inactive | inactive | inactive |
| CCCC1N=C(N)N=C(N)N1c1cccc(C(F)(F)F)c1 (stereo unspecified) | 7% | 22% | 5 | 95% (active) | inactive | inactive | inactive | inactive |
| COc1ccc(-c2nc3ccc(C)nc3nc2-c2ccc(OC)cc2)cc1 | -2% | 4% | 4 | 91% (active) | inactive | inactive | inactive | inactive |
| Cc1nc(SCC(=O)N2CCCC2=O)c2c(C)c(C)sc2n1 | 0% | 45% | 2 | 96% (active) | inactive | inactive | inactive | inactive |
| CN(C)CCNC(=O)N1CCCN(c2ncnc3cc(-c4ccc(Cl)cc4)sc23)CC1 | 21% | 41% | 4 | 98% (active) | inactive | inactive | inactive | inactive |
| Cc1ccccc1CNc1noc(-c2c(F)cccc2Cl)n1 | 90% (active) | 14% | -5 | 97% (active) | inactive | inactive | inactive | inactive |
| COc1ccc2nccc(NN=Cc3ccc(N(C)C)cc3)c2c1 | 95% (active) | 4% | -6 | 101% (active) | inactive | inactive | inactive | inactive |
| CCOC(=O)Cn1ccc2c(NCc3ccccc3)nc(C)nc21 | 0% | 64% (active) | -1 | 96% (active) | inactive | inactive | inactive | inactive |
| Cc1cc(Cl)c(S(=O)(=O)N2CCc3ccccc32)cc1OCC(=O)NC1CCCCC1 | 93% (active) | 28% | -3 | 101% (active) | inactive | inactive | inactive | inactive |
| Cc1ccc(-c2nnc3c4ccccc4c(C)nn23)cc1S(=O)(=O)N1CCN(CCO)CC1 | 62% (active) | 16% | -4 | 85% (active) | inactive | inactive | inactive | inactive |
| COc1ccc2nc(C)cc(Nc3ccc(Oc4ccc(Br)c5ccccc45)c(Cl)c3)c2c1 | 101% (active) | 100% (active) | -3 | 100% (active) | inactive | inactive | inactive | inactive |

| Compound | growth inhibition [1] | inhibition [2] | inhibition [3] [%] | growth inhibition [4] | outcome [5] | outcome [6] | outcome [7] | outcome [8] |
| --- | --- | --- | --- | --- | --- | --- | --- | --- |
| O=C(NC1CCN(Cc2ccccc2)CC1)c1cccc(-c2cc3cc(Cl)c(Cl)cc3[nH]2)c1 | 86% (active) | 15% | -6 | 100% (active) | inactive | inactive | inactive | inactive |
| COC(=O)c1ccc2[nH]cc(C3CCN(CCC4CCN(C(=O)/C=C/c5ccc(Cl)c(Cl)c5)CC4)CC3)c2c1 | 59% (active) | 24% | 1 | 97% (active) | inactive | inactive | inactive | inactive |
| COc1ccc(CNCc2ccc(-c3cccc(-c4nc5ccc(C(F)(F)F)cc5[nH]4)c3)cc2)cc1 | 100% (active) | 59% (active) | -8 | 102% (active) | inactive | inactive | inactive | inactive |
| CCN(CC)CCOC(=O)c1ccc(NC(=O)c2cc(-c3ccc(C)cc3)nc3ccccc23)cc1 | 12% | 22% | -4 | 97% (active) | inactive | inactive | inactive | inactive |
| Nc1nc2c(c(=O)[nH]1)CN(S(=O)(=O)c1ccc(C(=O)N[C@@H](CCC(=O)O)C(=O)O)cc1)CC2 | 96% (active) | 49% | 6 | 95% (active) | inactive | inactive | inactive | inactive |
| Nc1nc(N)c2cc(NC(=O)c3ccc(Cl)c(Cl)c3)ccc2n1 | 83% (active) | 100% (active) | 1 | 100% (active) | inactive | inactive | inactive | inactive |
| Cc1cc2[nH]c(-c3ccc(C(=O)NCCCN4CCN(c5cccc(Cl)c5)CC4)s3)nc2cc1Cl | 93% (active) | 7% | -1 | 100% (active) | inactive | inactive | inactive | inactive |
| COc1ccccc1C(=O)C1CCCN(C(=O)c2ccccc2C(F)(F)F)C1 (stereo unspecified) | 84% (active) | -9% | -4 | 91% (active) | inactive | inactive | inactive | inactive |
| CC(C)NC(=O)c1cccc(-c2cccc(OCCN3CCSCC3c3ccccc3)c2)c1 (stereo unspecified) | 45% | 24% | 2 | 89% (active) | inactive | inactive | inactive | inactive |
| C=CCc1cc(Br)ccc1OCCCOc1c(C)nc(N)nc1N | 96% (active) | 56% (active) | -3 | 94% (active) | inactive | inactive | inactive | inactive |
| c1ccc(Oc2ccc(Nc3ccnc4cc(-c5csc(CN6CCCCC6)n5)ccc34)cc2)nc1 | 95% (active) | 22% | -7 | 100% (active) | inactive | inactive | inactive | inactive |
| COc1ccc(CNC(=O)C2Cc3ccccc3CN2Cc2ccc3ccccc3c2)cc1 (stereo unspecified) | 84% (active) | 15% | -8 | 96% (active) | inactive | inactive | inactive | inactive |
| CCCCCOc1ccc(C(=NC)N(CCCCC)CCCCC)c2ccccc12 | 80% (active) | 70% (active) | 3 | 96% (active) | inactive | inactive | inactive | inactive |
| CC(C)Nc1nc(NCCc2cnc[nH]2)nc(Nc2ccc(Oc3ccccc3)cc2)n1 | 9% | -3% | 1 | 95% (active) | inactive | inactive | inactive | inactive |
| O=C1OC2(CN1CC1CCN(Cc3ccc(O)c(Cl)c3)CC1)c1ccccc1-c1ccccc12 | 96% (active) | 32% | 0 | 97% (active) | inactive | inactive | inactive | inactive |
| COc1ccc(-c2nc(NC(=O)COc3ccc(C(C)=O)cc3)sc2C)cc1 | 58% (active) | -2% | 2 | 98% (active) | inactive | inactive | inactive | inactive |
| COc1cc2c(cc1NS(=O)(=O)c1ccc(OCc3ccc(Br)cc3)cc1)CCN(C1CCC1)CC2 | 30% | 36% | 2 | 94% (active) | inactive | inactive | inactive | inactive |
| CC(=O)c1cccc2c(NC(=O)Nc3ccc4nccc(N5CCN(C)CC5)c4c3)cccc12 | 94% (active) | 13% | -3 | 99% (active) | inactive | inactive | inactive | inactive |
| O=C(C=CC(=O)N1CCCCC1)NCc1ccccc1 | -3% | 6% | -2 | 100% (active) | inactive | inactive | inactive | inactive |
| Cc1cc(C(=O)NCc2ccc(-c3c(C)noc3C)cc2)n(-c2ccc(Cl)cc2)n1 | 98% (active) | -1% | 3 | 100% (active) | inactive | inactive | inactive | inactive |
| CCCCCCCn1c2c(c(=N)c3c1CCC3)CCCC2 | 98% (active) | 46% | 1 | 98% (active) | inactive | inactive | inactive | inactive |
